Results from PubChem BioAssay AID463173 (ICCB-Longwood Screening Facility, Harvard Medical School, 2010).
About 1,700 (3.3%) of roughly 52,000 compounds were called active. The sample as a whole holds a higher share of actives than the screen did. Values without a mark were called inactive. No stated cut-off is given here; in the data, active means survival mostly below about 52% (no sharp cut-off); inactive means mostly above about 56%.

Test system: Wild type
Assay: S. aureus survival, RN4220 and DeltatarO strains – OD600, teichoic acid synthesis inhibitors, primary screen (AID 463173)
Details: S. aureus RN4220 wild type/DeltatarO growth, OD600, 18 h, hits give low values, screened at 18.75 µg/mL (by protocol)

Compound	survival
Cc1nn2c(=O)cc(COC(=O)c3ccc(NC(=O)c4ccc(C(C)(C)C)cc4)cc3)nc2s1	74%
Cc1ccc(-c2nc3c(c(SCc4ccc(Br)cc4)n2)Cc2c(CO)cnc(C)c2O3)cc1	81%
Cc1ccc(-n2c(-c3ccc(Br)cc3)nc3c(cnn3-c3ccccc3)c2=O)cc1	66%
CCOC(=O)c1c(S(=O)(=O)N2CCCC(C(=O)N3CCN(c4cc(C)ccc4C)CC3)C2)c(C)n(C)c1C (stereo not drawn)	72%
Cc1oc(-c2cccc(Cl)c2)nc1CN1CCCC(C(=O)NCc2ccc(Cl)cc2)C1 (stereo not drawn)	-1% (active)
Cc1ccc(NC(=O)c2cccc(NC(=O)N3CCSc4ncccc43)c2)cc1F	92%
Cc1ccc(-c2nnc(Nc3ccc(Br)cc3)c3ccccc23)cc1S(=O)(=O)N1CCCCC1	89%
CCOC(=O)N1CCN(Cc2nc3cc(NC(=O)c4ccc(F)cc4)ccc3n2C(C)C)CC1	86%
COCCCNC(=O)C1CCN(c2nnc(-n3cccc3CNc3ccc(C)cc3)s2)CC1	72%
COc1ccc(C2C(=O)N(C3CCC(C)CC3)CC(=O)N2C2CCCC2)cc1OC (stereo not drawn)	-4% (active)
COc1ccc(N2CCN(S(=O)(=O)c3ccc(-c4ccno4)cc3OC)CC2)cc1	1% (active)
O=C(Nc1ccccc1C(=O)OCc1cc(=O)n2c3c(sc2n1)CCCC3)c1ccccc1	94%
COc1ccc(CCN(Cc2nc3ccccc3c(=O)[nH]2)C(=O)c2ccco2)cc1	81%
COc1ccc(-c2nc(CNC(=O)Nc3ccccc3)c(C)o2)cc1	84%
CC(C)(C)c1ccc(C(=O)NC2CCNCC2)cc1	108%
CCOC(=O)c1cc(S(=O)(=O)N2CCN(c3cccc(C)c3C)CC2)[nH]n1	72%
COc1ccc(N2CCN(C(CNC(=O)CC(C)C)c3ccc4c(c3)OCO4)CC2)cc1 (stereo not drawn)	83%
Cc1ccccc1Cn1c2ccccc2c2cnn(CC(=O)N3CCC(C)CC3)c(=O)c21	12% (active)
CCn1c2ccccc2c2cc(CN3CCN(Cc4ccc(Br)cc4)CC3)ccc21	3% (active)
Oc1ccc(NCc2ccc(OCc3ccccc3)cc2)cc1	87%
CCCCOc1ccc(CNC(=O)c2ccc3c(c2)N(C)C(=O)C2CCCCN32)cc1 (stereo not drawn)	88%
Cc1ccc(-c2onc(C)c2C)cc1S(=O)(=O)Nc1ccc(Cl)cn1	89%
CCN(c1ccccc1C)S(=O)(=O)c1nnc(NC(=O)c2ccc(OC)c(OC)c2)s1	42%
CC(=O)N1c2ccccc2CC1C(=O)N1CCN(c2ccccc2F)CC1 (stereo not drawn)	71%

Compound	survival
Oc1ccccc1-c1nnc(SCc2ccccc2)o1	103%
O=c1nc2sc3ccccc3n2c(=O)n1-c1ccc(Cl)c(Cl)c1	27%
CC(C)OC(=O)CSc1nnc(CNc2ccc(F)cc2)n1C1CCCCC1	108%
CCOCCCN(Cc1ccco1)C(=O)c1cc2c(=O)[nH]c3ccc(C)cc3c2s1	127%
COc1cccc2cc(-c3nc(Nc4cccc(C)c4C)sc3C)c(=O)oc12	65%
COc1ccc(Br)cc1CNC(=O)c1nn(-c2ccc(C)cc2)c(=O)c2c1c1ccccc1n2C	126%
CCn1c(CNc2cccc(Cl)c2)nnc1SCc1ccccc1	105%
O=C(c1ccccc1Cl)n1cc(Cl)cn1	100%
CC(C)c1ccc(C2N=C(N)Nc3nc4ccccc4n32)cc1 (stereo not drawn)	93%
COc1cc(Cl)c(C)cc1NC(=O)c1nn(C)c2c1CSc1ccccc1-2	85%
Nc1nonc1-c1nc2ccccc2n1Cc1cccc(Cl)c1	87%
CCN1CCN(c2oc(-c3ccc(COc4ccc(OC)cc4)o3)nc2C#N)CC1	75%
CCc1ccc(OC(C)C(=O)N2CCC(c3nc4ccccc4s3)CC2)cc1 (stereo not drawn)	35%
Cc1cccc(OCC(=O)Nc2cccc(-c3nc4ccccc4s3)c2)c1	5% (active)
N=c1nc(SCCC(=O)O)ss1	112%
O=C(CSc1nnc(-c2ccc(S(=O)(=O)N3CCCC3)cc2)n1CC1CCCO1)NC1CC1 (stereo not drawn)	108%
Cc1cccc(Cn2c(-c3cccc(Br)c3)nc3ccccc32)c1	124%
CC(=O)c1cccc(Nc2c3c(nc4nc(-c5cccs5)nn24)CCCC3)c1	76%
CCC(Sc1nncn2c1cc1occc12)C(=O)Nc1ccc(C)c(Cl)c1 (stereo not drawn)	44%
Cc1nc(Nc2ccc(Cl)cc2)cc(-c2ccccc2)n1	-2% (active)
COc1cccc(NC(=O)CSc2nc3c([nH]c4ccccc43)c(=O)n2-c2ccccc2)c1	67%
CCCN(C(=O)c1cc2c(s1)-c1ccccc1SC2)c1ccccc1F	1% (active)
CCOC(=O)c1cnc2c(ccc3ccccc32)c1Nc1ccc(OCC)cc1	-2% (active)
CCc1ccccc1NC(=O)c1cc(S(=O)(=O)NCCc2ccc(OC)c(OC)c2)ccc1F	0% (active)

Compound	survival
Cn1cnc(S(=O)(=O)N2CCCC(C(=O)Nc3ccc(OC(F)(F)F)cc3)C2)c1 (stereo not drawn)	19%
CC1Cn2cc(C(=O)Nc3cccc(C(F)(F)F)c3)c(=O)c3c(Cl)ccc(c32)O1 (stereo not drawn)	89%
CC1CCN(S(=O)(=O)c2ccc3nc(N4CCN(c5ccccc5)CC4)ccc3c2)CC1	77%
CCOC(=O)c1c(-c2ccccc2)csc1NC(=O)c1cc(-c2ccc(Cl)cc2)on1	85%
Cc1cncn1CCc1nc2c3ccccc3nc(SCC(=O)Nc3cccc(Cl)c3)n2n1	80%
CN(Cc1ccccc1)C(=O)CSc1nc(-c2ccc(F)cc2)cc(C(F)(F)F)n1	-4% (active)
Fc1ccc(CSc2nncn3c2cc2occc23)c(Cl)c1	88%
Cc1cc(C)c(/C=C/c2onc(C)c2S(=O)(=O)N2CCC(C(=O)NCc3ccccc3Cl)CC2)c(C)c1	72%
CCOC(=O)c1sc2ncn(CC(=O)Nc3ccc(OC)c(Cl)c3)c(=O)c2c1C	78%
CCCn1cc(S(=O)(=O)c2ccc(CC)cc2)c(=O)c2cc(F)c(N(CC)CC)cc21	68%
CCOC(=O)c1cnc2cc(C(F)(F)F)ccc2c1N1CCN(c2cccc(Cl)c2)CC1	55%
CC1CCCN(c2ccc(C(=O)NCc3ccccc3)cn2)C1 (stereo not drawn)	103%
CCn1c2c(c(=O)n3ncc(C(=O)Nc4cc(Cl)ccc4OC)c13)CN(Cc1ccc(OC)cc1)CC2	72%
COc1ccc(S(=O)(=O)c2cc3cc(C(C)(C)C)cc(O)c3oc2=O)cc1	10% (active)
Cc1cccc(OCCCCn2c(C3CC(=O)N(c4ccccc4Cl)C3)nc3ccccc32)c1 (stereo not drawn)	17% (active)
Oc1cccc2c1NCCC2	113%
CN(C1CCCCC1)S(=O)(=O)Cc1ccccc1	94%
CC(C)CCNC(=O)Nc1ccc2c(c1)N(C)C(=O)c1ccccc1S2	135%
CC(C)(C)C(=O)Nc1cccc(-c2cn3cccnc3n2)c1	70%
COc1ccc(C(=O)Nc2ccc(N3CCN(c4ccccc4)CC3)c(C(=O)O)c2)cc1	83%
Cc1nc2c(C(=O)NCc3ccccc3Cl)c[nH]n2c(=O)c1Cc1cccc(Cl)c1	-15% (active)
O=C(CSc1nc2c([nH]c3ccccc32)c(=O)n1-c1ccccc1)Nc1cccc(C(F)(F)F)c1	-6% (active)
COc1ccccc1C(=O)Nc1c(C(=O)N2CCN(c3ccccc3F)CC2)oc2ccccc12	101%
CCOC(=O)c1ccc(CN(Cc2ccc(Cl)cc2Cl)S(=O)(=O)c2cccc(Cl)c2)cc1	73%

Compound	survival
CCN(C(=O)CCc1nc(-c2ccc(C)cc2)no1)c1cc(C)ccc1C	0% (active)
CCn1c(SCc2ccccc2)nnc1C1CCCCC1	106%
Cc1cn(C)c(CC(=O)Nc2cccc(Cl)c2C)c1C(=O)O	124%
Oc1cccc(Nc2nc(-c3ccccc3)nc3ccccc23)c1	19%
O=C(CCC1N=C2c3ccccc3N=C(SCc3ccccc3F)N2C1=O)NCc1ccc(F)cc1 (stereo not drawn)	73%
CCn1ccc2c(OCC(=O)Nc3ccccc3C(F)(F)F)cccc2c1=O	80%
CCCCOc1cccc(C(=O)Nc2sc3c(c2C(=O)OCC)CCCC3)c1	72%
Cc1ccc(NC(=O)c2ccc(NC(=O)N3CCSc4ncccc43)cc2)c(C)c1	82%
O=C(CSc1nc(=O)[nH]c2c1CCCC2)NCc1ccccc1Cl	135%
COC(=O)c1scc(-c2ccc(C)cc2)c1S(=O)(=O)N1CCN(c2cccc(OC)c2)CC1	53%
CC1=Nc2cc(C(=O)N3CCCCC3)ccc2Sc2ccc(C)cc21	3% (active)
COc1ccc(CC(=O)Nc2sc3c(c2C(=O)Nc2cccc(C)c2)CCCCC3)cc1	63%
CCN1CCN(C(=O)Cn2ncc3c4ccccc4n(Cc4c(C)cc(C)cc4C)c3c2=O)CC1	126%
CCOc1ccc(NC(=O)Cn2cc(C(=O)c3ccc(C)c(C)c3)c(=O)c3cc(F)ccc32)cc1	89%
Cc1ccc(-c2nc(C)c(CCNC(=O)C(=O)Nc3ccc(C)c(Cl)c3)s2)cc1	76%
COC(=O)c1c(NC(=O)COc2ccc(C)cc2Br)sc2c1CCCC2	44%
Cc1ccccc1NS(=O)(=O)c1ccc2[nH]cc(C(=O)N3CCCCC3)c(=O)c2c1	68%
COC(=O)c1ccccc1NC(=O)c1c(C)oc2ncn(C)c(=O)c12	95%
CC(=O)Nc1c(C)nn(-c2ccccc2)c1N1CCC(C(=O)NCc2cccc(F)c2)CC1	1% (active)
Cc1cccc(NC(=O)CSc2nccn2Cc2ccc(F)cc2)c1C	71%
COc1ccccc1N1CCN(C(=O)c2cc(-c3ccccc3O)on2)CC1	66%
